Test results from PubChem BioAssay (EPA / NIEHS).
Records with an inconclusive call do not appear. Activity calls are given as the source filed them. How the source made its calls, unless noted: active means hit-call score of the fitted dose curve at least 0.9, where 1 is the maximum; inconclusive means response in the unintended direction; inactive means score below 0.9.

Columns and labels:
[1] = read-out: Transforming Growth Factor (TGFA), TGFA (gene 7039); assay: LTEA_HepaRG_TGFA: Life Technologies and Expression Analysis (LTEA) Assay for Transforming Growth Factor (TGFA) using HepaRG (AID 2283532; active means hit-call score of the fitted dose curve at least 0.9, where 1 is the maximum; inactive means score below 0.9); conditions: mRNA level, 48 h; actives raise or lower the signal
Outline: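 Differentiated human HepaRG cells, plated 48 h then switched to serum-free induction medium, were exposed in duplicate for 48 h to 8-point half-log series from 100 uM in 0.5% DMSO. TGFA mRNA measured by qRT-PCR, normalized to ACTB/GAPDH/POLR2A, bidirectional fit versus DMSO.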

[2] = read-out: Transforming Growth Factor (TGFB1), TGFB1 (gene 7040); assay: LTEA_HepaRG_TGFB1: Life Technologies and Expression Analysis (LTEA) Assay for Transforming Growth Factor (TGFB1) Transporter using HepaRG (AID 2283533; active means hit-call score of the fitted dose curve at least 0.9, where 1 is the maximum; inactive means score below 0.9); conditions: mRNA level, 48 h; actives raise or lower the signal
Outline: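 TGFB1 transcript measured by qRT-PCR with normalisation to three housekeeping genes (ACTB, GAPDH, POLR2A); human HepaRG line treated in duplicate for 48 hr with an 8-point series topping at 100 uM, 0.5% DMSO vehicle, bidirectionally fitted.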

[3] = read-out: TIMP1, TIMP1 (gene 7076); assay: LTEA_HepaRG_TIMP1: Life Technologies and Expression Analysis (LTEA) Assay for TIMP1 using HepaRG (AID 2283534; active means hit-call score of the fitted dose curve at least 0.9, where 1 is the maximum; inactive means score below 0.9); conditions: mRNA level, 48 h; actives raise or lower the signal
Outline: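 Bidirectional change in TIMP1 transcript versus 0.5% DMSO, measured by TaqMan qRT-PCR with three housekeeping genes for normalization. HepaRG human liver cells dosed 48 h in duplicate, top concentration 100 uM with half-log dilutions.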

[4] = read-out: Tumor necrosis factor receptor 1 (TNFRSF1A), TNFRSF1A (gene 7132); assay: LTEA_HepaRG_TNFRSF1A: Life Technologies and Expression Analysis (LTEA) Assay for Tumor necrosis factor receptor 1 (TNFRSF1A) using HepaRG (AID 2283535; active means hit-call score of the fitted dose curve at least 0.9, where 1 is the maximum; inactive means score below 0.9); conditions: mRNA level, 48 h; actives raise or lower the signal
Outline: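 mRNA measured by qRT-PCR (TaqMan, Fluidigm arrays) against ACTB/GAPDH/POLR2A housekeepers after 48 h chemical exposure of HepaRG cells. Top concentration 100 uM, half-log 8-point series, duplicates; vehicle 0.5% DMSO, both fit directions.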

[5] = read-out: Thyroid Hormone Responsive (THRSP), THRSP (gene 7069); assay: LTEA_HepaRG_THRSP: Life Technologies and Expression Analysis (LTEA) Assay for Thyroid Hormone Responsive (THRSP) using HepaRG (AID 2283536; active means hit-call score of the fitted dose curve at least 0.9, where 1 is the maximum; inactive means score below 0.9); conditions: mRNA level, 48 h; actives raise or lower the signal
Outline: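 Differentiated human HepaRG cells were exposed in duplicate for 48 h in serum-free induction medium to eight concentrations (top 100 uM, half-log steps, 0.5% DMSO). Expression was quantified by TaqMan qRT-PCR, normalized to ACTB, GAPDH and POLR2A, with bidirectional fitting against DMSO.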

[6] = read-out: Cellular tumor antigen p53 (Homo sapiens) (UniProt P04637); assay: LTEA_HepaRG_TP53: Life Technologies and Expression Analysis (LTEA) Assay for Tumor Protein P53 (TP53) using HepaRG (AID 2283537; active means hit-call score of the fitted dose curve at least 0.9, where 1 is the maximum; inactive means score below 0.9); conditions: mRNA level, 48 h; actives raise or lower the signal
Outline: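 TP53 transcript measured by qRT-PCR, normalized to three housekeeping genes, after 48 h treatment of human HepaRG cultures with chemicals from 100 uM downward in half-log steps (0.5% DMSO vehicle, serum-free induction medium). Up- or down-regulation fitted against DMSO.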

[7] = read-out: UDP glucuronosyltransferase (UGT1A1), UGT1A1 (gene 54658); assay: LTEA_HepaRG_UGT1A1: Life Technologies and Expression Analysis (LTEA) Assay for UDP glucuronosyltransferase (UGT1A1) using HepaRG (AID 2283538; active means hit-call score of the fitted dose curve at least 0.9, where 1 is the maximum; inactive means score below 0.9); conditions: mRNA level, 48 h; actives raise or lower the signal
Outline: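 Human liver HepaRG cultures receive test chemical for 48 h, up to 100 uM in 0.5% DMSO, with phenobarbital induction controls. UGT1A1 mRNA is measured by qRT-PCR and normalized to ACTB, GAPDH and POLR2A.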

[8] = read-out: UDP glucuronosyltransferase (UGT1A6), UGT1A6 (gene 54578); assay: LTEA_HepaRG_UGT1A6: Life Technologies and Expression Analysis (LTEA) Assay for UDP glucuronosyltransferase (UGT1A6) using HepaRG (AID 2283539; active means hit-call score of the fitted dose curve at least 0.9, where 1 is the maximum; inactive means score below 0.9); conditions: mRNA level, 48 h; actives raise or lower the signal
Outline: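 Expression was quantified by TaqMan qRT-PCR on Fluidigm arrays with ACTB/GAPDH/POLR2A normalization and bidirectional fitting against 0.5% DMSO. HepaRG cells (~100,000/well) were treated in duplicate for 48 h at eight half-log concentrations up to 100 uM in serum-free induction medium.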

[9] = read-out: X-box binding protein 1 (XBP1), XBP1 (gene 7494); assay: LTEA_HepaRG_XBP1: Life Technologies and Expression Analysis (LTEA) Assay for X-box binding protein 1 (XBP1) using HepaRG (AID 2283540; active means hit-call score of the fitted dose curve at least 0.9, where 1 is the maximum; inactive means score below 0.9); conditions: mRNA level, 48 h; actives raise or lower the signal
Outline: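 XBP1 transcript by qRT-PCR (housekeeping-normalized: ACTB, GAPDH, POLR2A) after 48 h chemical treatment of HepaRG cells, 8-point half-log series topping at 100 uM, vehicle 0.5% DMSO. Gain and loss of signal fitted relative to DMSO.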

[10] = LTEA_HepaRG_LDH_cytotoxicity: Cytotoxicity Assessment in the Life Technologies and Expression Analysis (LTEA) Assay (AID 2283563)
Outline: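 LDH release into culture medium read after 48 h chemical treatment of HepaRG cells. Duplicate wells, eight-point half-log series topping at 100 uM, 0.5% DMSO vehicle and baseline.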

[11] = ATG_XTT_Cytotoxicity: Cytotoxicity Assessment in the Attagene TRANS-FACTORIAL HepG2 Assay (AID 2283584)
Outline: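 Viability endpoint from XTT after 24 h chemical exposure of reporter-transfected human HepG2 liver cells; signal loss fitted relative to DMSO negative control.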

[12] = TOX21_p53_BLA_p2_viability: Viability Assessment in the Tox21 HCT-116 p53 Agonism Beta-lactamase Assay, Phase 2 (AID 2283591);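 further: compound exposure lasted 16 h at 37 °C; actives lower the ATP signal meaning cytotoxicity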
Outline: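 HCT-116 p53-bla cells (4000/well) rested 5 h at 37C, then received compounds in DMSO (217-fold dilution) for 16 h at 37C, 5% CO2. After the CCF4 read, CellTiter-Glo was added; ATP luminescence was read after 30 min at room temperature.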

[13] = target: Cellular tumor antigen p53 (Homo sapiens) (UniProt P04637); assay: TOX21_p53_BLA_p2_ratio: Tox21 HCT-116 p53 Agonism Beta-lactamase Assay, Ratio, Phase 2 (AID 2283592)
Outline: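 Gain-of-signal p53 agonism was scored from the beta-lactamase FRET ratio (460/530 nm, 405 nm excitation) in HCT116 cells treated 16 h at 37C, 5% CO2, with DMSO serving as negative control and baseline.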

[14] = TOX21_p53_BLA_p3_viability: Viability Assessment in the Tox21 HCT-116 p53 Agonism Beta-lactamase Assay, Phase 3 (AID 2283593);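 further: cells exposed to compound for 16 h before reading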
Outline: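 HCT-116 cells (4000/well) rested 5 h at 37C, then got DMSO compounds by pin tool (217-fold dilution) for 16 h at 37C, 5% CO2. After the bla read, CellTiter-Glo was added and luminescence read at 30 min, room temperature.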

[15] = target: Cellular tumor antigen p53 (Homo sapiens) (UniProt P04637); assay: TOX21_p53_BLA_p3_ratio: Tox21 HCT-116 p53 Agonism Beta-lactamase Assay, Ratio, Phase 3 (AID 2283596)
Outline: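 HCT116 p53-bla cells (4000/well) given compound in DMSO (217-fold dilution) after 5 h, incubated 16 h at 37C. CCF4-AM substrate 2 h at room temperature; 460/530 nm emission ratio, gain fitted against DMSO.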

[16] = TOX21_p53_BLA_p4_viability: Viability Assessment in the Tox21 HCT-116 p53 Agonism Beta-lactamase Assay, Phase 4 (AID 2283597);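 further: hits lower the luminescence signal meaning cytotoxicity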
Outline: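 Following a 16 h exposure at 37C, the treated HCT116 wells were first read for the FRET ratio. They were then lysed with CellTiter-Glo, and ATP luminescence was recorded after 30 min at room temperature.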

[17] = target: Cellular tumor antigen p53 (Homo sapiens) (UniProt P04637); assay: TOX21_p53_BLA_p5_ratio: Tox21 HCT-116 p53 Agonism Beta-lactamase Assay, Ratio, Phase 5 (AID 2283599)
Outline: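 HCT-116 cells carrying a p53-inducible beta-lactamase reporter were seeded at 4000 cells/well and dosed after 5 h with compound in DMSO (217-fold dilution). After 16 h at 37C, CCF4-AM substrate was added for 2 h, and the 460/530 nm emission ratio was scored as gain-of-signal versus DMSO.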

[18] = TOX21_p53_BLA_p5_viability: Viability Assessment in the Tox21 HCT-116 p53 Agonism Beta-lactamase Assay, Phase 5 (AID 2283600)
Outline: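 After the 460/530 nm beta-lactamase measurement, the wells received an ATP-detection luciferase reagent; signal was read 30 min later at RT. Compound treatment lasted 16 h on cells pre-incubated 5 h post-seeding.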

[19] = Tanguay_ZF_120hpf_MORT_legacy: (Legacy) Oregon State University Tanguay Lab 120 Hour Post-fertilization zebrafish Assay for Mortality (AID 2283633);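 on AC50: fitted as increase in binary mortality versus DMSO negative control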
Outline: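 Static waterborne exposure from 6 to 120 hpf at 28C of single dechorionated wild-type (5D) embryos per well, 0.64% DMSO final. Death recorded present/absent by brightfield at 24 and 120 hpf.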

[20] = target: Cellular tumor antigen p53 (Homo sapiens) (UniProt P04637); assay: TOX21_p53_BLA_p4_ratio: Tox21 HCT-116 p53 Agonism Beta-lactamase Assay, Ratio, Phase 4 (AID 2283601)
Outline: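 HCT116 cells carrying an inducible beta-lactamase reporter were plated at 4000 cells/well, rested 5 h, then exposed to compounds in DMSO (217-fold dilution) for 16 h at 37C. CCF4-AM substrate was loaded 2 h at room temperature; 460/530 nm emission ratio scored gain-of-signal versus DMSO.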

Measured: AC50

Chain of Cellular tumor antigen p53 (Homo sapiens) (P04637 whole entry, looked up): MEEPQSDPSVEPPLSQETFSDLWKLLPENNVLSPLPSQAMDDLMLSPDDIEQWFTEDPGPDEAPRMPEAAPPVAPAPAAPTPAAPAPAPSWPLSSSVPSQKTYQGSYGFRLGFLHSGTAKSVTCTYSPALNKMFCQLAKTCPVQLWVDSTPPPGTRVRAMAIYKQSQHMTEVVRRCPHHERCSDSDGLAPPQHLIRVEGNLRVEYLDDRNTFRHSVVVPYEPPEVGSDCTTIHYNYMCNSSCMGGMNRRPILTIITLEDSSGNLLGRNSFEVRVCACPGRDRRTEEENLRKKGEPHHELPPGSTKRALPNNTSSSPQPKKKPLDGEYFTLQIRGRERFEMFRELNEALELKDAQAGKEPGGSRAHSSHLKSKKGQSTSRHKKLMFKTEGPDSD

CC1(C)NC(=O)N(c2ccc([N+](=O)[O-])c(C(F)(F)F)c2)C1=O
active: [1] 50 µM | [6] 78.2 µM
not listed: [20]
inactive: all other assays above

Cc1ccc(C(C)C)cc1
inactive: all assays above

CCCCCCCCOC(=O)c1cc(O)c(O)c(O)c1
active: [12] 27.6 µM | [13] 50 µM | [14] 67.9 µM | [15] 36.8 µM | [16] 32.9 µM | [17] 63.3 µM | [18] 42.6 µM | [20] 62.6 µM | [19] 8.13 µM
inactive: all other assays above
